Measured values published in PubChem BioAssay.
Active and inactive are the calls of the source. Unless noted, the rule behind the calls is not given here.

Legend:
[1] = HepG2 liver cancer cell viability effects, profiling panel, resazurin fluorescence, 24 h, PK04 Diversity Set (AID 1172); conditions: higher = more signal; note: test concentration not given here
[2] = basal S. cerevisiae growth modulation, no modifier, primary screen, OD600, strain BY4716, 24 h, basal condition (AID 1173); conditions: OD600, 24 h, higher = more signal, called active from +8 up or from −8 down
[3] = MM1S myeloma cell viability, profiling panel, resazurin fluorescence, basal, 24 h, PK04 Diversity Set (AID 1174); conditions: higher = more signal, called active from +8 up or from −8 down;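 note: MM1S multiple myeloma cell line; test concentration not given here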
[4] = target: Dihydroorotate dehydrogenase (quinone), mitochondrial (Plasmodium falciparum (isolate 3D7)) (UniProt Q08210); experiment: PfDHODH enzyme inhibitors, primary screen, biochemical, C-terminal His tag, absorbance 600 nm (AID 1175); conditions: DCIP absorbance 600 nm, higher = more signal, called active from +8 up or from −8 down;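 note: recombinant parasite enzyme with a five histidine tag at its C terminus; test concentration not given here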
Chain of Dihydroorotate dehydrogenase (quinone), mitochondrial (Plasmodium falciparum (isolate 3D7)) (Q08210 whole entry, looked up): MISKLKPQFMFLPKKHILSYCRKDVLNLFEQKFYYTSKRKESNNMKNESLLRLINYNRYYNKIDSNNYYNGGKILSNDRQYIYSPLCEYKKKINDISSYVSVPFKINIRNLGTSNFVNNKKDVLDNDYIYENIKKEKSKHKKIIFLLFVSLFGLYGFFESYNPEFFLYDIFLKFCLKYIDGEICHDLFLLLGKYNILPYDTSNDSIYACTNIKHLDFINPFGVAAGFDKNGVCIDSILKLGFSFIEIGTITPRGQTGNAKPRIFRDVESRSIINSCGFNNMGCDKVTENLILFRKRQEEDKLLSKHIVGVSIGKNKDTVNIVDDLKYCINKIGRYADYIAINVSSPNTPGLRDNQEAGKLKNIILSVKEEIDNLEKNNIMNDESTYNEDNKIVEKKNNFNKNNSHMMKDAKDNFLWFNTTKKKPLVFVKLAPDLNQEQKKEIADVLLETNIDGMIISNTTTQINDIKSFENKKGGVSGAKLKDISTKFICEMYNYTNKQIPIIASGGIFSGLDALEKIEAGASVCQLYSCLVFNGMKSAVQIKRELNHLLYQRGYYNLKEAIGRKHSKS

[5] = P. aeruginosa biofilm formation inhibitors, primary screen, strain PAO1, LB-PBS medium, absorbance 600 nm (AID 1176); note: test concentration not given here; conditions: P. aeruginosa PAO1 growth/biofilm, A600, 12 h; higher = more signal
[6] = S. cerevisiae RM11-1a growth modifiers, primary screen, strain RM11-1a, OD600, basal, 24 h (AID 1177); conditions: OD600, 24 h, higher = more signal, called active from +8 up or from −8 down;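 note: cultures grown under basal conditions with no added stressor; test concentration not given here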
[7] = E. coli acrAB mutant growth effects, primary screen, E. coli filamentation inducers, strain DRC39, OD650, 24 h (AID 1178); conditions: higher = more signal, called active from +8 up or from −8 down;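 note: growth measured as culture turbidity by optical density at 650 nm; test concentration not given here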
[8] = E. coli acrAB mutant growth effects, primary screen, E. coli filamentation inducers, strain DRC39, OD650, 48 h (AID 1179);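 note: screen aims at cell division blockers that make cells filament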; conditions: E. coli DRC39 delta-acrAB growth, higher = more signal, called active from +8 up or from −8 down
[9] = RPMI8226 myeloma cell viability, profiling panel, resazurin fluorescence, basal, 24 h, PK04 Diversity Set (AID 1180); conditions: higher = more signal;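 note: RPMI8826 multiple myeloma cell line at 5000 cells per well; test concentration not given here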
[10] = target: E3 ubiquitin-protein ligase XIAP (Homo sapiens) (UniProt P98170); experiment: XIAP binders, primary screen, biophysical, small-molecule microarray, fluorescence 635 nm (AID 1181); conditions: small-molecule microarray binding, higher = more signal;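 note: score merges 667 nm emission and signal to noise over triplicate slides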
Chain of E3 ubiquitin-protein ligase XIAP (Homo sapiens) (P98170 whole entry, looked up): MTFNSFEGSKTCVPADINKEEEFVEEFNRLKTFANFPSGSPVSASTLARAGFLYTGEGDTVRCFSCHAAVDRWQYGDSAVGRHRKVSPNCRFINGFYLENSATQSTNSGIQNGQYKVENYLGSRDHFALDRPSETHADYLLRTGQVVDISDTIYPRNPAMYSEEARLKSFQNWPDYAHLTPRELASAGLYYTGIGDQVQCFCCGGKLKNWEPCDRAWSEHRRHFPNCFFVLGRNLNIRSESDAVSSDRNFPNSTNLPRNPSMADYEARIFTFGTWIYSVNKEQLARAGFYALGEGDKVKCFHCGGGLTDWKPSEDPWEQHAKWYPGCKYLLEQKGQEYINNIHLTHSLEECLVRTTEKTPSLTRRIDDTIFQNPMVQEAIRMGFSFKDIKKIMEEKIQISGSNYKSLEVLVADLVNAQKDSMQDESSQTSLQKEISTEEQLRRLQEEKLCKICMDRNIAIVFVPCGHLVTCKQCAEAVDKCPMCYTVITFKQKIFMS

Structure (SMILES) | z-score [1] | z-score [2] | z-score [3] | composite z-score [4] | z-score [5] | z-score [6] | z-score [7] | z-score [8] | z-score [9] | composite z-score [10]
COCCOC(=O)N1C(=O)[C@@]2(c3cc(C#Cc4ccc(OC)cc4)ccc31)[C@H](C(=O)N1CCCCCCC1)[C@H]1C(=O)O[C@H](c3ccccc3)[C@H](c3ccccc3)N1[C@@H]2c1ccc(O)cc1 | 0.808 | -0.404 (inactive) | 0.0013 (inactive) | -0.458 (inactive) | 0.721 (inactive) | 0.868 (inactive) | -0.919 (inactive) | -1.22 (inactive) | -0.206 | -0.0501
CN1C(=O)C2C=CC(C(O)c3c(F)cccc3Cl)N(Nc3ccccc3)C2C1=O (stereo not given) | -0.203 | -1.03 (inactive) | -0.682 (inactive) | 0.061 (inactive) | 0.627 (inactive) | -0.284 (inactive) | -1.11 (inactive) | -0.618 (inactive) | -0.679 | 0.0651
C[n+]1ccc(CCCO)cc1 | -0.744 | 0.883 (inactive) | -0.255 (inactive) | -4.35 (inactive) | -0.199 (inactive) | 0.684 (inactive) | -1.02 (inactive) | -1.1 (inactive) | -0.551 | 0.769
CO[C@H]1O[C@H](CO)[C@@H](OC(=O)Nc2ccccc2-c2ccccc2)[C@H](OC(=O)Nc2ccc3c(c2)OCO3)[C@@H]1OC(=O)Nc1ccc2c(c1)OCO2 | -1.18 | 1.03 (inactive) | -1.38 (inactive) | -0.289 (inactive) | 1.86 (inactive) | 2.9 (inactive) | 0.999 (inactive) | -0.124 (inactive) | -1.12 | 0.227
O=C(N1CCCCC1)[C@@]1(Cc2ccccc2)COC(c2ccc(OCCCO)cc2)=N1 | 0.271 | -5.06 (inactive) | -0.949 (inactive) | -0.447 (inactive) | 0.258 (inactive) | 2.13 (inactive) | 0.401 (inactive) | 0.0519 (inactive) | 0.482 | 0.284
Cc1c(NC(=O)/C(C#N)=C/C=C/c2ccc(N(C)C)cc2)c(=O)n(-c2ccccc2)n1C | 0.29 | -0.312 (inactive) | 0.514 (inactive) | -0.186 (inactive) | -0.103 (inactive) | -0.246 (inactive) | 1.78 (inactive) | -0.202 (inactive) | 1.08 | 0.0899
O=C1NCC(=O)N2[C@@H]1C[C@@H](C(=O)O)[C@H]2c1ccc(O)cc1 | 0.153 | -0.231 (inactive) | 0.393 (inactive) | -0.273 (inactive) | 0.463 (inactive) | 0.414 (inactive) | -0.42 (inactive) | -0.0242 (inactive) | 0.205 | 0.0374
C=CCN1C(=O)[C@]2(CC=C)N=C(c3ccc(OCCCO)cc3)O[C@@H]2c2ccccc21 | -0.956 | -2.51 (inactive) | -3.23 (inactive) | 0.0306 (inactive) | 1.26 (inactive) | 0.506 (inactive) | 0.578 (inactive) | 0.509 (inactive) | -3.09 | 0.197
C=CCOC(=O)[C@H]1[C@@H]2C(=O)O[C@@H](c3ccccc3)[C@@H](c3ccccc3)N2[C@@H](c2ccc(OCCOC(=O)[C@H]3C[C@H]4C(=O)N[C@@H](Cc5ccccc5)C(=O)N4[C@H]3c3ccc(O)cc3)cc2)[C@]12C(=O)Nc1ccc(I)cc12 | -0.16 | 1.82 (inactive) | -0.417 (inactive) | -1.16 (inactive) | 4.1 (inactive) | 1.66 (inactive) | -0.359 (inactive) | -0.293 (inactive) | 0.194 | 0.0981
O=C1O[C@@H](c2ccccc2)[C@@H](c2ccccc2)N2[C@@H](c3ccc(O)cc3)[C@]3(C(=O)Nc4ccc(C#CCCO)cc43)[C@@H](C(=O)NC[C@H](O)c3ccccc3)[C@H]12 | 1.29 | -0.169 (inactive) | 0.214 (inactive) | 0.129 (inactive) | -0.192 (inactive) | 0.376 (inactive) | 0.6 (inactive) | 0.242 (inactive) | 1.33 | 0.363
O=C(CS)NCCCCCCNC(=O)[C@H]1C[C@H]2C(=O)N[C@@H](Cc3ccccc3)C(=O)N2[C@H]1c1cccc(OCCO)c1 | -0.351 | 0.765 (inactive) | -0.453 (inactive) | -0.439 (inactive) | 0.889 (inactive) | 0.765 (inactive) | -0.0049 (inactive) | 0.57 (inactive) | -0.614 | 0.316
O=C(O)[C@H]1C[C@H]2C(=O)N3CCC[C@H]3C(=O)N2[C@H]1c1cccc(OCCO)c1 | 1.32 | -0.361 (inactive) | 0.209 (inactive) | -0.117 (inactive) | -0.695 (inactive) | 0.43 (inactive) | 0.481 (inactive) | 0.896 (inactive) | 0.268 | -0.0901
COc1ccc(NN2C(C(O)c3ccccn3)C=CC3C(=O)N(C4CCCCC4)C(=O)C32)cc1 (stereo not given) | 1.64 | -0.774 (inactive) | 0.583 (inactive) | 1.25 (inactive) | 0.574 (inactive) | 0.219 (inactive) | -0.416 (inactive) | 0.824 (inactive) | 0.974 | -0.308
